Results reported in the supplement of paper PMC11732987, “Enantioselective OTUD7B fragment discovery through chemoproteomics screening and high-throughput optimisation” (Communications Chemistry, 2025).

Experiments:
Experiment in all cases: log2 ratio of Biotin-Ahx-Ub-VS probe labelling (fragment/DMSO); higher = less target engagement (more negative = stronger competition), active = hit call of the paper (q ≤ 0.05, log2 ratio ≤ -1)
Conditions in all cases: compound concentration: 200 uM; treatment time: 3 h
[1] = molecular target: USP34 (UniProt Q70CQ2)
Chain of USP34 (Q70CQ2 whole entry, the tested form may be a part): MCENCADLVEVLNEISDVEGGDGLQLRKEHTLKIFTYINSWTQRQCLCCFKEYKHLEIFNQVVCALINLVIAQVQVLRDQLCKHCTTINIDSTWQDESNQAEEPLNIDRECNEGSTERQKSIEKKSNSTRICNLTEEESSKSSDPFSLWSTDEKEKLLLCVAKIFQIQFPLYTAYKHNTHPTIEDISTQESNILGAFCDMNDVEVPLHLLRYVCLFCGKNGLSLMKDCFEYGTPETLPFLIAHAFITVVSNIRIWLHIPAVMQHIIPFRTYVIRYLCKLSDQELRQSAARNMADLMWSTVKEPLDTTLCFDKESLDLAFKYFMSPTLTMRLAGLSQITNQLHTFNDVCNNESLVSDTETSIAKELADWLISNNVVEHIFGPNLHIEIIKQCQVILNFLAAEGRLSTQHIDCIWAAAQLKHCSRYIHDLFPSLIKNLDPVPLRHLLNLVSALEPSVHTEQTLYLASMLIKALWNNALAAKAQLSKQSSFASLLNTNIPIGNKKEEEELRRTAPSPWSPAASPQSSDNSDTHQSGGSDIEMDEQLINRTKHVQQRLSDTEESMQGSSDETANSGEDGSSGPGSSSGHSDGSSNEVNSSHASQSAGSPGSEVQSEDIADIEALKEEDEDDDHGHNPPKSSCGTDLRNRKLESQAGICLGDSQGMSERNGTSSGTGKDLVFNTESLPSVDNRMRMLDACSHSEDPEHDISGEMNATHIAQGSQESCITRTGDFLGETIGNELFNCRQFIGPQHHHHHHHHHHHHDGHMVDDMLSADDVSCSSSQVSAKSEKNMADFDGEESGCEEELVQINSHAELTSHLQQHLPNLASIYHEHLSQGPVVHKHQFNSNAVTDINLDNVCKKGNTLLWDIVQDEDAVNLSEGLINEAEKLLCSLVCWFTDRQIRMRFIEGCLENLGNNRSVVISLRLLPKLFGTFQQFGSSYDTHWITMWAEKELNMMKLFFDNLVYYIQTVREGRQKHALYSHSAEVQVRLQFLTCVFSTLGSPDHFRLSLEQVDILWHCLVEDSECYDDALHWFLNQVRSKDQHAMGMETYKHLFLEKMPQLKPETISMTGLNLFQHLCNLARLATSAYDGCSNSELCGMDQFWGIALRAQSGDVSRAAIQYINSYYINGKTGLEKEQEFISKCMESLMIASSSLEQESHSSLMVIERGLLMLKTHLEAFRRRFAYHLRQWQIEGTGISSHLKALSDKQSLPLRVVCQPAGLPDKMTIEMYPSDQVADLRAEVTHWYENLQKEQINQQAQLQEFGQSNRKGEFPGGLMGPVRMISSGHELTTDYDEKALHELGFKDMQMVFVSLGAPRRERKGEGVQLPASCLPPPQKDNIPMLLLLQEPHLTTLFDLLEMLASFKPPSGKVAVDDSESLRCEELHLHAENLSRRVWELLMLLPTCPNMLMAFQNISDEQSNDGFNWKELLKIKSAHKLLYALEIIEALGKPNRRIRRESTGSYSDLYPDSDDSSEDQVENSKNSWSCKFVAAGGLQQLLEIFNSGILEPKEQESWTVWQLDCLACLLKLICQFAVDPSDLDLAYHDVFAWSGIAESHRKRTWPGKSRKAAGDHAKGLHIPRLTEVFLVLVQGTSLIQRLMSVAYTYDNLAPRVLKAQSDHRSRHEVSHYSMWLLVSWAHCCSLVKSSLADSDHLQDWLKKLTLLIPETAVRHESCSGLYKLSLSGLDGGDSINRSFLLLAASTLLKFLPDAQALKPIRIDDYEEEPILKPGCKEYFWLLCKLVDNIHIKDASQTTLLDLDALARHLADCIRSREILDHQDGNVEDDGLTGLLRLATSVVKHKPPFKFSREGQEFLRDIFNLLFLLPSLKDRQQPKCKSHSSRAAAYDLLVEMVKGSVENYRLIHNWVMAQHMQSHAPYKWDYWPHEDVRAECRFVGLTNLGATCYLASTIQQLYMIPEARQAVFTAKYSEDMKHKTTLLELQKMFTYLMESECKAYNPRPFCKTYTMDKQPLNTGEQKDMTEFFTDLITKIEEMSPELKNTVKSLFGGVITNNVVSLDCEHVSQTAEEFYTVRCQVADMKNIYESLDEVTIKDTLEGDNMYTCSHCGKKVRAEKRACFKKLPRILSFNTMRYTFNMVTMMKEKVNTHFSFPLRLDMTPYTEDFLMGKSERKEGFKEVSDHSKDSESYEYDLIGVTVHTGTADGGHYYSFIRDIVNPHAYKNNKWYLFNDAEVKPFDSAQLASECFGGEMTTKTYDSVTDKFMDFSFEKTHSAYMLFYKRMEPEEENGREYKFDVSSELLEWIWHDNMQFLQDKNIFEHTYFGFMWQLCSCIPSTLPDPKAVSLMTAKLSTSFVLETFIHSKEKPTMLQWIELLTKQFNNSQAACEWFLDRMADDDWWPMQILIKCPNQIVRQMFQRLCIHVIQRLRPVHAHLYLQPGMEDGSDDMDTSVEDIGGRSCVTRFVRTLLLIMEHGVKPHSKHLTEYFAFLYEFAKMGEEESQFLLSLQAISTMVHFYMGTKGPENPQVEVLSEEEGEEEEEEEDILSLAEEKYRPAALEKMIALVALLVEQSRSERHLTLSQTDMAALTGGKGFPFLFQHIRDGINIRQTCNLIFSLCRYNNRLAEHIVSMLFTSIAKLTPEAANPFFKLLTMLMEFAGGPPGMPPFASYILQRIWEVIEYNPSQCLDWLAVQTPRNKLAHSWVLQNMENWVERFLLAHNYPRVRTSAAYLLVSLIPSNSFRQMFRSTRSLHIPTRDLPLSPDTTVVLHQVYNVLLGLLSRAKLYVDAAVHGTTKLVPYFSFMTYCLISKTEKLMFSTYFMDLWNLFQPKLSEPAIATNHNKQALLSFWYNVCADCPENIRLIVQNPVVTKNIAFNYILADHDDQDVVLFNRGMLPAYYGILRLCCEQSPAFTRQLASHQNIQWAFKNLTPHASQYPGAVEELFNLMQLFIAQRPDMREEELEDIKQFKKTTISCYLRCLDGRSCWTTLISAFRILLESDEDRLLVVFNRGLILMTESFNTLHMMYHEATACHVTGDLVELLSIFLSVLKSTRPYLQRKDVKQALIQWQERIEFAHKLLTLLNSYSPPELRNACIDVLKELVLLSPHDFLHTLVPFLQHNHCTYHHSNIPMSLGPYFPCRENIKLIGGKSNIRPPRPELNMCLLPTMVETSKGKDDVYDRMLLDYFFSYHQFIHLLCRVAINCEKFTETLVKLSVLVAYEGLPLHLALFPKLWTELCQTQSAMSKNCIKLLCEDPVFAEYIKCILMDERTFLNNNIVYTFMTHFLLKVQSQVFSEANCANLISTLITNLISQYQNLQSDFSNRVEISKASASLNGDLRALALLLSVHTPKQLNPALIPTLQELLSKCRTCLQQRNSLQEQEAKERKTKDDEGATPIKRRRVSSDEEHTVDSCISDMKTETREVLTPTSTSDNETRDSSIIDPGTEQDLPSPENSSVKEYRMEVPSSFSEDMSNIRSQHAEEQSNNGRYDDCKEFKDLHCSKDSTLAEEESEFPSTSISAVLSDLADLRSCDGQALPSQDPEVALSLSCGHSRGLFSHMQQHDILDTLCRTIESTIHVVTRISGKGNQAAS
Outline: (§1)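 Triplicate samples of HEK293T lysate, 495 µg each, received fragment at 200 µM or vehicle for 3 h, followed by Biotin-Ahx-Ub-VS (0.5 µM final) for 1 h. After NeutrAvidin enrichment of labelled DUBs and LysC/trypsin digestion, peptides were run by diaPASEF LC-MS/MS. The values are average log2 fragment/vehicle ratios from global-median-normalised Spectronaut label-free quantities, tested by unpaired t-test on proteins having ≥2 unique peptides.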

[2] = molecular target: T1, USP36 (UniProt Q9P275)
T1 sequence (whole entry): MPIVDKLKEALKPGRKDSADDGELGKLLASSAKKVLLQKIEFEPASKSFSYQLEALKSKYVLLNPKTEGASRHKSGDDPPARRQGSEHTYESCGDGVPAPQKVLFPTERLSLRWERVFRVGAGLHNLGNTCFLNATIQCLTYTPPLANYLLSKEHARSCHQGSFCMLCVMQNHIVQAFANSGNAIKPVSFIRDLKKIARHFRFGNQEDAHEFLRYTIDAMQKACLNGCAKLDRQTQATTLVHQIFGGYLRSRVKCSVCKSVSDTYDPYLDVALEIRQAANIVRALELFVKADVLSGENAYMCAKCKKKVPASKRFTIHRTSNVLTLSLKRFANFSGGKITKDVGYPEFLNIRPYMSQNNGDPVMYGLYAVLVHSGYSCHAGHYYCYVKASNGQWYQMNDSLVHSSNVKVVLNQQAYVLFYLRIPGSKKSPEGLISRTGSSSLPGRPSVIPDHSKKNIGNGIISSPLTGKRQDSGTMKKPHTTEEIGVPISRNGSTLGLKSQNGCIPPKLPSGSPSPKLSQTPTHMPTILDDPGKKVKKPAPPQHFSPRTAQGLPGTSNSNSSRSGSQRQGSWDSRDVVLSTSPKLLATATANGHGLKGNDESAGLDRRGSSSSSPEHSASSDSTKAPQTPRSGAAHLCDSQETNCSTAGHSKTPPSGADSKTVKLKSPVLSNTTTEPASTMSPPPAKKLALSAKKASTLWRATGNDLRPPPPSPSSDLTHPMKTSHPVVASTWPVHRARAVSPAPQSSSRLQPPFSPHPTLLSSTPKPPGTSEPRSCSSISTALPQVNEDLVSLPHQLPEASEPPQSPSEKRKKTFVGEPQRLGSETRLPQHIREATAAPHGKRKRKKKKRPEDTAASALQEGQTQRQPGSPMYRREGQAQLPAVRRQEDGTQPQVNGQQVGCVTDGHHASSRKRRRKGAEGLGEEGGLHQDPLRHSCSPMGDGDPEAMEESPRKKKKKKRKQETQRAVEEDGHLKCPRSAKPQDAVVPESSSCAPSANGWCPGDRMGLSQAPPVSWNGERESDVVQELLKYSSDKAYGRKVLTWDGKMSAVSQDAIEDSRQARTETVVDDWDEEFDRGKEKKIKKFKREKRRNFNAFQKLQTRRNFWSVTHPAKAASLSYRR
Outline: as §1

[3] = molecular target: T2, USP38 (UniProt Q8NB14)
T2 sequence (whole entry): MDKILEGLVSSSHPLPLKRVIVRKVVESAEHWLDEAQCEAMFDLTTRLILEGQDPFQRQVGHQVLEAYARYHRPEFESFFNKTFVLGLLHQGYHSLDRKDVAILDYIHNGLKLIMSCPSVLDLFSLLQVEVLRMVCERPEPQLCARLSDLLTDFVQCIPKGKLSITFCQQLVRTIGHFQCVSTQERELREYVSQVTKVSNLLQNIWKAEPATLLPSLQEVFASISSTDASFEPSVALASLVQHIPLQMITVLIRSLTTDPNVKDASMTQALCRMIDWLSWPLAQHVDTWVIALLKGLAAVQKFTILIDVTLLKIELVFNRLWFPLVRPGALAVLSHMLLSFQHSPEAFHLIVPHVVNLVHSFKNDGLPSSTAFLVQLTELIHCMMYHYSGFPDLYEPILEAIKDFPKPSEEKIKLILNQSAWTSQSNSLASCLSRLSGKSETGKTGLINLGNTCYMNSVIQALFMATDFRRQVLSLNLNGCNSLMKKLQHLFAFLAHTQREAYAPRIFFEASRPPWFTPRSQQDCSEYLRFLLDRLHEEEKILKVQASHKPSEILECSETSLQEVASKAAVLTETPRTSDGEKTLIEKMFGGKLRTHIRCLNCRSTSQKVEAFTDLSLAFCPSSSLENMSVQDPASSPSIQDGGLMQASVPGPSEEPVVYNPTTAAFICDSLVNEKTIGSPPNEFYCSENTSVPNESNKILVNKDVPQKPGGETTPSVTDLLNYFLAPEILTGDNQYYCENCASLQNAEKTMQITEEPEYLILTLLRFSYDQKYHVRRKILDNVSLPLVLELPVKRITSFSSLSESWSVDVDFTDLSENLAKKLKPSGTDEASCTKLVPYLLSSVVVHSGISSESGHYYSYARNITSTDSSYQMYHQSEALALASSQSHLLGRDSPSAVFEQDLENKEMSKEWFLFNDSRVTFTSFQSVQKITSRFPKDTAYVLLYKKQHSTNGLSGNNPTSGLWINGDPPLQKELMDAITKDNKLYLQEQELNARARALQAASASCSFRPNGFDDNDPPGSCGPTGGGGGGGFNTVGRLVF
Outline: as §1

[4] = molecular target: T3, USP39 (UniProt Q53GS9)
T3 sequence (whole entry): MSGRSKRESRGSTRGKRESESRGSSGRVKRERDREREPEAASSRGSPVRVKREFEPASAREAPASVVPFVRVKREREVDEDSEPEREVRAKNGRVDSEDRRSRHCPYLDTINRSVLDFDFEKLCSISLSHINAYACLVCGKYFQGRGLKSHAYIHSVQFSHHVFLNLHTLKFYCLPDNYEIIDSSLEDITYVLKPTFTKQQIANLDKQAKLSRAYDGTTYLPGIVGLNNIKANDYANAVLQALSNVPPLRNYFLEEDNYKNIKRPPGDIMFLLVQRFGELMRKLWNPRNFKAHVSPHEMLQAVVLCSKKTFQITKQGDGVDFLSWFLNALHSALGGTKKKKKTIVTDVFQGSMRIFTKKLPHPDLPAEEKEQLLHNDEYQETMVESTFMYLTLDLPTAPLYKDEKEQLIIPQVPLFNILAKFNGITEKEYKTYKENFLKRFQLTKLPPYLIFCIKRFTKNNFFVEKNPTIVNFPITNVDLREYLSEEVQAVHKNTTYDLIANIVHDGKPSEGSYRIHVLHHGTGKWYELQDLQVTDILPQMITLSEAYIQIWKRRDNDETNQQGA
Outline: as §1

[5] = molecular target: T4, USP4 (UniProt Q13107)
T4 sequence (whole entry): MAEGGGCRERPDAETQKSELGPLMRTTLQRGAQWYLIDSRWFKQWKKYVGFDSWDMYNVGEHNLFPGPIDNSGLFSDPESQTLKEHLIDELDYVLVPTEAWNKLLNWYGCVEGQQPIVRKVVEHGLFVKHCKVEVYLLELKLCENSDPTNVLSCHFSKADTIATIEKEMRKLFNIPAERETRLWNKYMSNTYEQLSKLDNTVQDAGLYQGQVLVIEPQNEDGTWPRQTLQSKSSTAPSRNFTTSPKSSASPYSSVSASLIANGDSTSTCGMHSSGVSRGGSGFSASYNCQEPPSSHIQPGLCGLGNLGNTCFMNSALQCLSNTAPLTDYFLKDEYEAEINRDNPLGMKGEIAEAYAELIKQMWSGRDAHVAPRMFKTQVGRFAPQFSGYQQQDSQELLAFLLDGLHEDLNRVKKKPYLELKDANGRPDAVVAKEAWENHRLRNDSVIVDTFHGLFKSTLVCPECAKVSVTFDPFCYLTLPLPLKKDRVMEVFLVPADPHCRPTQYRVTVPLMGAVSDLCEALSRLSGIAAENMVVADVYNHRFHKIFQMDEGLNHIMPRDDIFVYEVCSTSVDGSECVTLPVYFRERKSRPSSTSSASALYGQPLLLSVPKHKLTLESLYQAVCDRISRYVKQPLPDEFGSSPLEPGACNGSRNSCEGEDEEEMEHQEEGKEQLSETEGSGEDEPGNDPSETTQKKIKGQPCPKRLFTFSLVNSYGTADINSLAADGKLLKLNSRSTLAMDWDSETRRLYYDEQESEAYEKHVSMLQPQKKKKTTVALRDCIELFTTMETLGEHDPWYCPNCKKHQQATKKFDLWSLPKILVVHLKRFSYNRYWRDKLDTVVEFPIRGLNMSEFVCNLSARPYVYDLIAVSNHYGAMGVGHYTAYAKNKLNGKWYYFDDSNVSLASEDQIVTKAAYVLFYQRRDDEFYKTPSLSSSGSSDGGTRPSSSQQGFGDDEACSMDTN
Outline: as §1

Measured: log2 ratio of Biotin-Ahx-Ub-VS probe labelling

Cl.Cn1cnc2cc(CNC(=O)CCl)ccc21
inactive: [1] -0.0912 | [2] -0.188 | [3] -0.21 | [4] -0.337 | [5] -0.0327
